# Measurements as given in PubChem BioAssay AID652104 (National Center for Advancing Translational Sciences (NCATS), 2013).
# The campaign covered roughly 410,000 compounds. About 7,200 (1.8%) were called active. About 7% were inconclusive and are not listed. Only a selection was taken, and actives are over-represented in it overall. A number with no mark means an inactive call. Calls follow the shape of the dose curve; as a rule, active = well fitted activation curve with a large enough effect; inconclusive = small, poorly fitted or top-dose-only effect, or another doubt; inactive = no such curve, though single readings can be large or run the other way.
# Experiment: qHTS of TDP-43 Inhibitors; also: nearly all actives have a fitted effect of over 50% in size; as to growth rescue (activation): % of control where 0% means no effect
# Conditions: TDP-43 expressing yeast growth rescue, BacTiter-Glo, 24 h; series mostly up to 46.1 µM; growth rescue (activation): at the top concentration
# In short: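 Galactose-induced TDP-43 yeast, OD600=0.02, compound pinned; 24 hr, 30 deg C; BacTiter-Glo luminescence for growth. Inhibitors of TDP-43 toxicity read as activators.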
# Potency is read from the fitted curve at half-maximal effect.
Structure (SMILES),growth rescue (activation),Potency
CCCNC(=O)CCC(=O)N1Cc2ccccc2Oc2ncccc21,7.07% [at 9.22 µM],
O=C(NCCc1ccccn1)c1ccc(COc2ccccc2)o1,17.8%,
Cc1ccc(-n2c(Cc3cccs3)nnc2SCC(=O)OC(C)C)cc1,16.6%,
CCn1c2ccccc2c2cc(CN3CCN(Cc4cccc(Cl)c4)CC3)ccc21,6.14%,
Cc1ccc(C(=O)N2CCc3cc(CNC(=O)c4ccc(Br)cc4)ccc32)cc1,-9.12%,
COc1ccc(C(O)c2nc(-c3ccc4c(c3)OCO4)cs2)cc1 (centres undefined),,14.1 µM (active)
CCN(CCCNC(=O)Cn1ncc2c([nH]c3ccccc32)c1=O)c1cccc(C)c1,13.5%,
CCN1CCN(C2CCCCC2NS(=O)(=O)c2ccc(Cl)cc2)CC1 (centres undefined),,inactive
CC1CC(C)(C)NC(=S)N1CCC(=O)N1CCN(Cc2ccccc2)CC1 (centres undefined),-6.5%,
COc1cc(OC)cc(C(=O)Nc2cc3nn(-c4ccccc4)nc3cc2Cl)c1,2.89%,
Clc1cccc(-c2nc(NCC3CCCO3)c3ccccc3n2)c1 (centres undefined),,12.6 µM (active)
CCOC(=O)c1cnc(SCC(=O)Nc2ccccc2C(=O)OC)nc1N,,22.4 µM (active)
CCC(Sc1nnc(-c2ccc(OC)cc2)c(-c2ccc(OC)cc2)n1)C(=O)NC1CCCCC1 (centres undefined),10.9%,
Cc1cc(-c2ccccc2)n2nc(-c3ccccc3)cc2n1,3.2%,
CCNC(=O)N1CCN(S(=O)(=O)c2ccc3c(c2)OCCCO3)CC1,17.1%,
COc1ccc(CCNC(=O)c2cc(=O)c3c(C)cc(C)cc3o2)cc1OC,1.87%,
CCCCCc1ccc(-c2ccc(C(=O)O)cc2)nc1,,3.16 µM (active)
COc1ccc(C2CC(c3cccs3)=Nc3ccccc3S2)cc1OC (centres undefined),16.7%,
Cc1cc(C)cc(-n2c(SCC(=O)NCC3CCCO3)nc3c([nH]c4ccccc43)c2=O)c1 (centres undefined),0%,
COc1cccc(-c2cnc3c(NC(C)=O)cc(-c4cccc(NC(C)=O)c4)cn23)c1,0%,
C=C(Br)Cn1c(CCCC)nc2ccccc21,7.28%,
Cc1ccc2nc(-c3ccccc3)c(CC3CCCCC3)n2c1,0%,

Structure (SMILES),growth rescue (activation),Potency
COc1ccc(Nc2cc(Cl)ccc2C(=O)O)cn1,,10 µM (active)
CC(C)(C)C(=O)c1c(N)[nH]c(C(=O)c2ccccc2)c1-c1ccc(F)cc1,22.8%,
CCCS(=O)(=O)c1c(Nc2ccccc2C)sc(C(=O)c2ccccc2)c1N,28.5%,
CCc1ccc2ncc3c(-c4ccc(C)cc4)nn(CC(=O)NCc4ccccc4)c3c2c1,24.3%,
O=C(CSCc1ccc([N+](=O)[O-])cc1)NCCSCc1ccccc1,,20 µM (active)
O=C(CSc1nnc(-c2cccs2)n1Cc1ccccc1)N1CCc2ccccc2C1,-18.3%,
CCOC(=O)C1C(=O)NC(N2CCN(c3ccccc3)CC2)=NC1c1ccco1 (centres undefined),1.54%,
O=C(O)c1ccc(CSc2nc3cccnc3n2Cc2cccc(F)c2)cc1,0%,
O=C(c1c(F)cccc1Cl)N1CCN(S(=O)(=O)c2ccc3c(c2)OCCCO3)CC1,,14.1 µM (active)
O=C1C=C(c2cccc(Cl)c2)C[C@@H](c2ccc(F)cc2)C1,,22.4 µM (active)
CCOc1ccc(NC(=O)c2cc(S(=O)(=O)N3CCCC3)c[nH]2)cc1,4.42%,
O=C(c1cnn(-c2ccc(Cl)cc2)c1)c1ccccc1O,-10.9%,
COc1cc(C(F)(F)F)c(C(=O)N(C)c2ccc(Cl)cc2)cn1,-13.9% [at 1.82 µM],
COc1ccc(C(=O)N2CCC(c3nc4ccccc4o3)CC2)cc1,-8.9%,
O=C(CSc1nc2c(c(=O)[nH]1)CN(Cc1ccc3c(c1)OCO3)CC2)Nc1cc(F)ccc1F,-2.02%,
Nc1c(Cl)cc(-c2csc(N3CCCC3c3nc4cc(Cl)c(Cl)cc4n3CCOCCO)n2)cc1Cl (centres undefined),0%,
CCOc1ccc(C(=O)c2cn(Cc3ccccc3OC)c3ccc(F)cc3c2=O)cc1,17.6%,
COc1ccc(N2CCN(C(=O)c3c(C)oc4nc(C)nc(N5CCCC5)c34)CC2)cc1,24.1%,
Cc1ccc(C(=O)COC(=O)CCCC(=O)NC2CCCCC2)cc1[N+](=O)[O-],5.33%,
CCOC(=O)c1ccc(NC(=O)Cn2cc(S(=O)(=O)Cc3ccccc3F)c3ccccc32)cc1,19%,
O=C(Nc1cc(-c2nc3ccccc3o2)ccc1Cl)c1cc([N+](=O)[O-])ccc1N1CCOCC1,8.05%,
CCOc1ccc(NC(=O)C(CC(C)C)N2Cc3ccccc3C2=O)cc1 (centres undefined),5.28%,

Structure (SMILES),growth rescue (activation),Potency
Cc1ccc(CNC(=O)CCc2c(C)nc3nc(CNC(=O)OC(C)(C)C)nn3c2C)cc1,9.83%,
COc1cccc(-c2nnc(NC(=O)c3ccc(S(=O)(=O)N(CC(C)C)CC(C)C)cc3)o2)c1,3.66%,
CC(C)(C)NC(=O)NC(=O)COC(=O)CCC1CCCCC1,22.3%,
O=C(CSc1nccn1-c1cccc(F)c1)NC1CCCC1,12.2%,
Cc1ccc(S(=O)(=O)c2nc(-c3cccs3)oc2N2CCCCC2)cc1,12.1%,
C=Cc1ccc(C(=O)N2CCCC(CCC(=O)N3CCN(c4ccccn4)CC3)C2)cc1 (centres undefined),,3.55 µM (active)
C=C1C(=O)OC2C1CCC(C)=CCCC1(C)OC21 (centres undefined),,14.1 µM (active)
CCOC(=O)c1cc2occc2n1CC(=O)N1CCN(C(=O)c2ccco2)CC1,-23.7%,
O=C(Oc1ccc(Br)cc1C(=S)N1CCOCC1)c1cccc([N+](=O)[O-])c1,11%,
CN(c1ccccc1)S(=O)(=O)c1cc(C(=O)Nc2nc3ccccc3[nH]2)ccc1Cl,,15.8 µM (active)
COc1cc(C(=O)NCCc2csc3nc(-c4ccccc4C)nn23)cc(OC)c1OC,3.64%,
COCCNc1nc(-c2ccccc2)nc2c1oc1ccccc12,,12.6 µM (active)
CCN(CCCNC(=O)c1c(C)oc2ncn(CC(C)C)c(=O)c12)Cc1ccccc1,13.1%,
O=C(NC1CCCCC1)c1ccc(Cn2c(SCc3ccccc3)nc3cccnc32)cc1,-3.95%,
COc1ccccc1C(=O)Nc1c(C(=O)Nc2ccc(C)cc2)oc2ccccc12,6.8%,
Fc1ccc(-c2nn(-c3ccccc3Cl)c3c2cnc2ccccc23)cc1,14.3%,
COc1ccc(NC(=O)c2ccco2)cc1NC(=O)COc1ccc(C)c(C)c1,19.3%,
Cc1ccccc1CSCCNC(=O)C1CCN(S(=O)(=O)Cc2ccccc2)CC1,16.1%,
COc1cccc(CNC(=O)C2CCN(S(=O)(=O)c3ccc4c(ccn4C)c3)CC2)c1,25.2%,
COc1ccc(CNC(=O)C2CC(c3ccc(C(F)(F)F)cc3)=NO2)cc1 (centres undefined),22.1%,
